# Assay outcomes (PubChem)
# VHR inh abs: inhibitors of human VHR1 phosphatase (DUSP3) | recombinant VHR phosphatase, pNPP absorbance | inhibition, % at 13.3 µM | 290,000 tested, 0.52% active | AID 1654; in the data active = inhibition above about 50%
# Target sequence (P51452 whole entry, looked up): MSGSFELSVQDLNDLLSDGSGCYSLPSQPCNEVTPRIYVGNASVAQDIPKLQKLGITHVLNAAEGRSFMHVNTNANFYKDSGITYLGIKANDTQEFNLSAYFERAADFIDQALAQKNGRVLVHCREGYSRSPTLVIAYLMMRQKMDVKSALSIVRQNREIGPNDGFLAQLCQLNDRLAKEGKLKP
# Mtb betalactam: beta-lactam sensitization of Mtb H37Rv | M. tuberculosis H37Rv growth with meropenem, percent inhibition | inhibition, % at 25 µM | 330,000 tested, 0.27% active | AID 434955; call rule not given here;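 note: growth measured after seven days incubation then overnight dye step; 0% = bacteria only wells and 100% = bacteria with antibiotic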
# Mtb hypoxia inh: inhibitors of hypoxia-regulated fluorescent reporter in Mycobacterium tuberculosis | fluorescence inhibition, % (concentration not given with the values) | M. tuberculosis hypoxia-regulated fluorescent reporter, fluorescence | 300,000 tested, 0.1% active | AID 1159583; in the data active = fluorescence inhibition mostly above about 23%, no sharp cut-off; inactive = mostly below about 17%
# FBA Mtb inh: inhibits M. tuberculosis FBA enzyme; P9WQA3; purified M. tuberculosis FBA, fluorescence read-out; inhibition, % at 1 µM; 360,000 tested, 2.3% active; AID 588726; in the data active = inhibition above about 27%;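 note: 0% = vehicle and 100% = reference inhibitor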
# Target sequence (P9WQA3 whole entry, looked up): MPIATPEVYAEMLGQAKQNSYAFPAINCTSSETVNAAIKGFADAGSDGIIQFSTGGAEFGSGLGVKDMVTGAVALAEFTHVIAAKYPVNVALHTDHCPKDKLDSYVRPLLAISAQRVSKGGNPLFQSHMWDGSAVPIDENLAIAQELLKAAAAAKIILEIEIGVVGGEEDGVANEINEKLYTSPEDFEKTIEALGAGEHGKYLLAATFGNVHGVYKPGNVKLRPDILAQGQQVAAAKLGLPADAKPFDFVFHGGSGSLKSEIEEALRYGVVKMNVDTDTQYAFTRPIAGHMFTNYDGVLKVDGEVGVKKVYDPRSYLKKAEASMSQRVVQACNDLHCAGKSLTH
# GDH-TPI inh: counter-screen for M. tuberculosis FBA inhibitors: GDH-TPI coupled enzymes | GDH-TPI coupled enzyme counterscreen, NADH absorbance | inhibition, % at 4.8 µM | 360,000 tested, 1.2% active | AID 588335; in the data active = inhibition above about 30%;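 note: 0% = DMSO wells and 100% = wells lacking the enzyme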
# Numbers without * were called inactive; ? = inconclusive; . = no result shown; + = active, no number. Most compounds without a hit are left out; they make up all but 3.6% or so of the library.
SMILES,VHR inh abs,Mtb betalactam,Mtb hypoxia inh,FBA Mtb inh,GDH-TPI inh
COc1cc2c(cc1O)CC[n+]1cc3c(OC)c(OC)ccc3cc1-2,8.6,1.9,8.3,-4.2,32.8*
O=C(NN=Cc1cccc(F)c1)NC1CCCCC1,.,.,3.5,.,.
CC(=O)c1ccc(N2CCN(C(=O)CNC(=O)c3ccc(Br)o3)CC2)cc1,.,.,.,0.0,32.3*
Cc1cc(NC(=O)CSc2nnc(-c3ccccc3)n2Cc2ccco2)no1,39.6,4.8,-4.9,-5.9,6.1
CC(=NNC(=O)CNC(=O)Cc1ccccc1)c1ccc(Cl)cc1,.,.,5.2,.,.
Cc1cc(NCCOCCO)n2c(nc3ccccc32)c1C#N,27.1,-2.9,-5.5,+,10.8
CCOC(=O)COc1ccc2c(=O)cc(-c3ccccc3)oc2c1,12.5,99.2,17.0,4.6,-0.8
CC1(C)Cc2nc(Cl)c(C#N)cc2CO1,9.1,1.3,11.0,-0.1,-0.6
CC(NC(=O)c1nc[nH]c1C(=O)NC(Cc1ccccc1)C(=O)OC(C)(C)C)c1ccccc1 (stereo unspecified),.,.,1.4,.,.
CN(C)C(=O)c1ccc(NC(=O)c2cccnc2)cc1,15.6,-10.0,5.2,2.0,-5.5
COc1ccc(/C=N/NC(=O)c2ccc3c(c2)OCO3)c(C(=O)O)c1OC,-10.3,3.0,.,1.4,33.3*
Cc1c(/C=N/NC(=O)c2ccc(Br)o2)cnn1C,22.4,-5.7,.,126.9*,9.2
CNc1cncc(-c2ccc(C)cc2)n1,.,.,.,197.3*,14.6
COc1cccc(Nc2nc3ccccc3nc2NS(=O)(=O)c2cccs2)c1,33.8,-11.4,-1.8,17.4,37.3*
CCOC(=O)C1C2COc3ccc(Cl)cc3C2N2C(=O)c3cc(F)c(F)cc3NC(=O)[C@@]12C (stereo partly specified),.,.,-3.0,.,.
COc1ccc(Oc2ccc(N/C=C3/CCCC3=O)cc2)cc1,-4.4,0.7,4.7,-2.4,25.2
CCc1ccc(S(=O)(=O)/N=C2/C=C(Sc3ncn[nH]3)C(=O)c3ccccc32)cc1,55.1*,11.9,.,-0.3,9.1
COc1cc(/C=N/NC(=O)C(=O)NCc2ccco2)cc(Br)c1O,13.1,10.3,.,-2.4,54.4*
Cc1cc(O)c2c(c1)C(=O)C13C(=C2O)C(=O)[C@H]2[C@@H](O)[C@@H]1[C@H]1[C@H](O)[C@@H]3C(=O)C3=C(O)c4c(O)cc(C)cc4C(=O)C312 (stereo partly specified),.,43.6,.,-17.8,38.2*
Cc1c(-c2cccc(NC(=O)c3ccco3)c2)nc2ncccn12,39.9,-3.1,9.7,+,29.3
COC(=O)[C@]1(C)NC(c2ccc(-c3ccc(F)cc3)cc2)C2C(=O)N(C)C(=O)C21 (stereo partly specified),.,.,14.6,.,.
O=C(Cc1c(C(=O)O)[nH]c2ccc(Cl)cc12)Nc1ccc2c(c1)OCCO2,51.7*,-1.2,.,-0.9,-0.8
CCc1cc(=O)oc2cc(OC(=O)CN3C(=O)NC4(CCCC4)C3=O)ccc12,-3.0,55.5,.,+,18.9
Cc1ccc(C(=O)ON=C2CC3CCC2(C)[C@@]3(C)CBr)cc1 (stereo partly specified),.,.,13.9,.,.
CCOc1ccc(C=NNc2ccccn2)cc1,.,.,3.6,.,.
SMILES,VHR inh abs,Mtb betalactam,Mtb hypoxia inh,FBA Mtb inh,GDH-TPI inh
O=C(Nc1cccc(-c2cn3cccnc3n2)c1)c1ccc2c(c1)OCO2,10.4,18.8,-0.6,133.8*,16.9
C#CCNC(=O)C1=CC(C2CCCCC2)C(CCCO)C(OCC)O1 (stereo unspecified),.,.,3.5,.,.
COc1ccc(OC)c(C=NNC(=O)c2ccc(NS(=O)(=O)c3cccs3)cc2)c1,.,-0.6,0.5,16.4,38.9*
COc1ccc(-c2nc(C#N)c(NC(C)c3ccccc3)o2)cc1OC (stereo unspecified),12.7,68.7,10.0,144.5*,12.6
O=S(=O)(N=C(c1ccccc1)N1CCOCC1)c1ccc(Cl)cc1,.,.,4.4,.,.
N#Cc1nc(-c2ccco2)oc1N1CCC(C(N)=O)CC1,11.9,-16.5,-4.3,123.7*,10.0
CCOCCn1c(=NC(=O)c2cc3ccccc3oc2=O)sc2cc(S(N)(=O)=O)ccc21,-5.5,7.2,.,-0.5,45.6*
CCN1C(=O)/C(=C2\C=Cc3ccccc3N2CC)SC1=S,15.7,32.3,37.4*,0.0,7.4
COCCN1C(=O)NC(CCc2ccccc2)C(C(=O)OC)C1C (stereo unspecified),.,.,-7.3,.,.
O=C(Nc1ccc2oc(=O)ccc2c1)c1ccc(-c2cccc([N+](=O)[O-])c2)o1,58.5*,86.0,.,3.8,25.1
C=CCCC(Cc1ccc(F)cc1)C(=O)OCCNC(=O)C(CC=C)CC(=O)N(CCO)Cc1ccccc1 (stereo unspecified),.,.,-4.0,.,.
Cc1ccc2nc(N3CCN(C(=O)c4ccc(F)cc4)CC3)c(C#N)cc2c1,6.5,4.5,7.4,19.5,-3.4
Cc1ccc(-c2ccc(C3C4C=CCC[C@@]4(C)C(=O)N3Cc3ccccc3)c(F)c2)cc1 (stereo partly specified),.,.,3.7,.,.
COc1ccc([C@H]2CC(=O)C=C(c3ccc(NC(C)=O)cc3)C2)cc1OC,.,5.2,.,6.6,36.8*
O=C(N/N=C\c1ccc(S(=O)(=O)O)o1)c1ccc2c(c1)OCO2,-12.0,-3.4,.,0.6,41.4*
CC(C)(C)C1C=C(C(=O)NCc2ccccc2)OC(OCc2ccc(CO)cc2)C1 (stereo unspecified),.,.,1.0,.,.
CCCCNc1nc2ccccc2nc1NS(=O)(=O)c1ccc(F)cc1,16.5,?,15.5,9.6,20.0
Cc1ccc(-c2cc(C(=O)N3CCOCC3)c3ccccc3n2)o1,.,-4.5,10.5,119.9*,21.6
O=C(NC(NCc1cccnc1)C(Cl)(Cl)Cl)c1cccc2ccccc12 (stereo unspecified),53.8*,0.5,4.4,-2.8,-5.2
O=C(C=Cc1cccc(F)c1)Nc1nccs1,.,.,14.7,.,.
CC(C)[C@H](NC(=O)Cc1ccccc1)C(=O)OCc1cc(=O)n2c(n1)sc1ccccc12,53.8*,4.2,-2.3,5.8,14.8
O=S(=O)(NN=C1CCCc2ccccc21)c1ccccc1,.,.,7.8,.,.
Cc1c2c(nc3c(C(=O)NC4CCCC4)cnn13)CCCC2,31.1,.,9.4,21.2,18.1
CCOC1OC(C(=O)N2CCN(Cc3ccc4c(c3)OCO4)CC2)=CC(C(C)(C)C)C1CCCO (stereo unspecified),.,.,3.6,.,.
CCc1cccc(CC)c1NC(=O)c1cccc(N)c1,56.4*,5.1,.,9.0,7.4
SMILES,VHR inh abs,Mtb betalactam,Mtb hypoxia inh,FBA Mtb inh,GDH-TPI inh
CCC(CC)c1nn2c(N)c(/C=C3\C=Nc4ccccc43)c(=O)nc2s1,2.6,-12.0,3.5,+,18.6
Cc1cccc(NC(=O)C2=C(O)c3ccccc3N(C)S2(=O)=O)c1,18.0,1.3,9.7,0.2,12.7
CN(C)C=C(C(=O)c1ccc(F)cc1)S(=O)(=O)c1ccc(F)cc1,.,.,-2.0,.,.
Cc1cc(OCC(=O)NC2CCS(=O)(=O)C2)c2c3c(c(=O)oc2c1)CCC3 (stereo unspecified),22.3,-2.4,2.3,22.9,3.4
Nc1cccc(-c2nc3ccc(C(=O)c4ccccc4)cc3[nH]2)c1,2.3,-3.7,2.1,1.8,16.3
COc1cc(C(=O)OCCCOC(=O)c2cc(OC)c(OC)c(OC)c2)cc(OC)c1OC,10.5,-9.7,4.7,-0.3,2.7
